Assay outcomes deposited in PubChem by National Center for Advancing Translational Sciences (NCATS).
LmPK inh: blocks Leishmania mexicana pyruvate kinase activity | AID 1721 | 0.37% of 290,000 active | Potency, µM (highest dose often 57.5 µM), actives largely listed as inhibitors | purified LmPK, Kinase-Glo ATP luminescence, 1 h | Q27686; active means well fitted curve in the direction sought with a large enough effect; inconclusive means small, poorly fitted or top-dose-only effect, or another doubt; inactive means no such curve, though single readings can be large; an effect the other way counts as inactive or inconclusive
Target sequence (Q27686 whole entry, looked up): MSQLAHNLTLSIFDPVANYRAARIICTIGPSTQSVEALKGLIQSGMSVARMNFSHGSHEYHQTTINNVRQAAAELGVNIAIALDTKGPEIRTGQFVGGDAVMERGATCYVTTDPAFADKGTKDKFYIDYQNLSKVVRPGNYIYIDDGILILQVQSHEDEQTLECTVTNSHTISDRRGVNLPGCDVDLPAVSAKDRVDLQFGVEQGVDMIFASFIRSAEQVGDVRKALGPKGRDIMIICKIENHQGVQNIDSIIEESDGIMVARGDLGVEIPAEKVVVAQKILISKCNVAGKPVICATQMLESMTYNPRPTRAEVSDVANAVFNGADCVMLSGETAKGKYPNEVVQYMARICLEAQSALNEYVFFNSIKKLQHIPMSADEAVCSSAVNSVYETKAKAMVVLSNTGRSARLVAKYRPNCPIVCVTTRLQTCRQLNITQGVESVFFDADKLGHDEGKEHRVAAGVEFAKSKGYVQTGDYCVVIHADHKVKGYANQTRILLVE
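Purified LmPK (0.1 nM) with 0.5 mM PEP and 0.1 mM ADP in imidazole buffer pH 7.2 with MgCl2/KCl, 1 h at room temperature. ATP formed was read by luciferase luminescence and normalized to no-enzyme and uninhibited controls.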
NS1 function inh: influenza NS1 inhibition; Potency, µM (top dose mostly 46.1 µM); 0.4% of 270,000 active; AID 2326; further: actives are rising curves; nearly all actives have a fitted effect of over 50% in size
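In this qHTS, NS1 from influenza A is expressed in budding yeast, where it slows growth. Cells are switched from glucose to 2% galactose medium (pH 6.0, -URA), treated with compound, and growth recovery is read at OD600.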
SARS PLpro yeast: inhibitors of SARS-CoV papain-like protease in yeast. S. cerevisiae expressing SARS-CoV PLpro, growth rescue. AID 485353. 0.19% of 330,000 active. Potency, µM (doses to about 32.9 µM), hits mostly activators; further: nearly all actives have a fitted effect of over 55% in size
TbPYK inhibitor: inhibitors of Trypanosoma brucei pyruvate kinase; Q57TT1; 0.12% of 410,000 active; TbPYK enzyme, Kinase-Glo Plus ATP luminescence, 45 min; Potency, µM (top dose mostly 76.8 µM), actives largely listed as inhibitors; active means well fitted curve in the direction sought with a large enough effect; inconclusive means small, poorly fitted or top-dose-only effect, or another doubt; inactive means no such curve, though single readings can be large; an effect the other way counts as inactive or inconclusive; further: nearly all actives have a fitted effect of over 50% in size
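Glycolytic pyruvate kinase of T. brucei was incubated with substrate, test compound and 130 uM ADP for 45 minutes at room temperature. Luminescent Kinase-Glo Plus signal was measured after 10 minutes.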
Shiga inhibitor: Shiga toxin inhibition; inhibition, % at 38.7 µM; Vero cells, Shiga toxin protein synthesis inhibition reporter; 9.2% of 290,000 active; in the data active means inhibition mostly above about 28%, no sharp cut-off; inactive means mostly below about 43%
Cycloheximide cs: affects cycloheximide protein synthesis inhibition readout, counter-screen; AID 2314; cell reporter, cycloheximide protein synthesis inhibition counterscreen; 12% of 300,000 active; max response, %; in the data active means max response mostly above about 13%, no sharp cut-off; inactive means mostly below about 14%; further: read at 38.3 µM for the half of the compounds with a filed dose
NS1 inh valid: validation of influenza NS1 protein function inhibitors | activity change, negative = inhibition, % at 32.9 µM | shares compounds with NS1 function inh | AID 492980 | 1,400 tested, under 10 active | influenza NS1 function cell assay, 15-point titration
Each line names hits and unclear results; the compound was inactive in the other large screens (follow-up assays come after a bar, where shown). Only a selection was taken, and hits are over-represented in it overall. Unless noted, the call rests on the fitted dose curve.

Cc1sc2nc(CN(Cc3cccs3)C(=O)NC3CCCCC3)[nH]c(=O)c2c1C	NS1 function inh 0.45µM | NS1 inh valid inconclusive
O=C(Nc1ccc(-c2cc3ccccc3oc2=O)c(Cl)c1)c1cccnc1	NS1 function inh 2.2µM | NS1 inh valid inactive
O=C(CC1NCCNC1=O)Nc1ccc2c(c1)OCO2 (stereo unspecified)	NS1 function inh 1.1µM | NS1 inh valid inactive
O=C(NCc1ccc(F)cc1)N[C@@H](Cc1ccccc1)C(=O)O	NS1 function inh 1µM | NS1 inh valid inactive
O=C(NCCC(=O)N1CCN(c2ccccn2)CC1)c1ccc([N+](=O)[O-])cc1	none (no result: LmPK inh, NS1 function inh, Shiga inhibitor, Cycloheximide cs)
O=C1CC(=O)NC(SCC(=O)Nc2ccccc2[N+](=O)[O-])=N1	none
Cc1ccc(S(=O)(=O)N/N=C/c2ccccc2O)cc1	none
Cc1c(C(=O)O)oc2ccc(S(=O)(=O)NCCC3=CCCCC3)cc12	NS1 function inh 10µM | NS1 inh valid inactive
COc1ccc(-n2c(Cc3cccn3C)nnc2SCC(=O)Nc2ccc(F)cc2)cc1	NS1 function inh inconclusive | NS1 inh valid inactive
O=C(Cn1cnc2onc(-c3ccc(F)cc3)c2c1=O)Nc1cccc(C(F)(F)F)c1	none (no result: LmPK inh, NS1 function inh, SARS PLpro yeast, Shiga inhibitor, Cycloheximide cs)
CC(C)COC(=O)NC1c2ccccc2Oc2ccccc21	none
CN(C)CC(CCC(CN(C)C)C(=O)c1ccccc1)C(=O)c1ccccc1 (stereo unspecified)	none
Cn1c(=O)cc(OCC(=O)NCCCN2CCN(Cc3ccccc3)CC2)c2ccccc21	NS1 function inh 11µM | NS1 inh valid inactive
Oc1ccc2ccccc2c1-c1sc(Nc2ccccc2)n[n+]1-c1ccc(F)cc1	NS1 function inh inconclusive | NS1 inh valid inactive
O=C(NNC(=O)c1ccc(Br)cc1)c1ccncc1	NS1 function inh inconclusive (no result: Shiga inhibitor) | NS1 inh valid inactive
O=C(NCc1cc(C(F)(F)F)ccc1F)C1CCC(=O)N(C2CCCCCC2)C1 (stereo unspecified)	none
N#C/C(=C\c1ccc(Cl)cc1)c1nc2ccccc2[nH]1	none (no result: LmPK inh, NS1 function inh, SARS PLpro yeast, Shiga inhibitor, Cycloheximide cs)
CCCn1c(NC(=O)c2ccc(Br)cc2)nc2ccccc21	none
COc1ccc(C2N(c3ccc(F)cc3)C(=O)C3CCCN32)cc1 (stereo unspecified)	NS1 function inh 1.1µM | NS1 inh valid inactive
COc1ccc(C2CC(=O)C=C(NNS(=O)(=O)c3ccc(C)cc3)C2)cc1 (stereo unspecified)	NS1 function inh 4µM | NS1 inh valid inactive
Cc1ccc2c(c1)C(c1ccccc1)N(C(=O)C(C)C)CC(=O)N2 (stereo unspecified)	NS1 function inh inconclusive | NS1 inh valid inactive
CC(C)(C)OC(=O)CNC(=O)c1[nH]cnc1C(=O)NC(c1ccccc1)c1ccccc1	NS1 function inh 14µM | NS1 inh valid inactive
CCOC(=O)c1ccc(NC(=O)NCc2cccnc2)cc1	none
COc1cc(/C=N/NC(=O)COc2cc(C)cc(C)c2)ccc1OS(=O)(=O)c1ccc(C)cc1	NS1 function inh inconclusive
COC(=O)c1cccc(NC(=O)c2nsc3ccccc23)c1	none (no result: LmPK inh, NS1 function inh, SARS PLpro yeast, Shiga inhibitor, Cycloheximide cs)
Cc1ccc(S(=O)(=O)c2nc(-c3ccco3)oc2SC(C)C)cc1	none
C[C@H](NC(=O)c1nc[nH]c1C(=O)N[C@@H](Cc1ccccc1)C(=O)OC(C)(C)C)C(=O)OCc1ccccc1	NS1 function inh 11µM | NS1 inh valid inactive
Cc1ccc(-c2nc(C=Nc3cccc(C)c3)c(O)o2)cc1	none (no result: NS1 function inh)
COc1cc(/C=C2\SC(=S)N(Nc3ncc(C(F)(F)F)cc3Cl)C2=O)ccc1O	NS1 function inh 4µM, Cycloheximide cs 14 | NS1 inh valid inactive
COc1cc(NC(=O)N[C@@H](Cc2ccccc2)C(=O)O)cc(OC)c1	NS1 function inh inconclusive | NS1 inh valid inactive
Cc1cnc(C(=O)OCC(=O)NC(=O)NC(C)C)cn1	NS1 function inh 1.4µM | NS1 inh valid inactive
Cc1cc(=O)[nH]c(SCC(=O)Nc2nc(-c3ccccc3)c(-c3ccccc3)o2)n1	NS1 function inh inconclusive, Cycloheximide cs 16 | NS1 inh valid inactive
COc1ccc(NC(=O)CSc2nnc(-c3cccs3)n2-c2ccccc2)cc1	NS1 function inh 2.8µM | NS1 inh valid inactive
CCCCNC(=S)NCc1ccc2[nH]c(C)cc2c1	NS1 function inh 1.4µM | NS1 inh valid inactive
COCCN1CN=C(NS(=O)(=O)c2ccc(C)cc2)NC1	none
CCN(c1ccc(NC(=O)COC(=O)c2cc3ccccc3oc2=O)cc1)C(C)C	none (no result: NS1 function inh)
CCN(c1ccccc1)S(=O)(=O)c1ccc2ccccc2c1	none
Cc1ccc(C(=O)OC/C(O)=C(\C#N)c2nc3ccccc3[nH]2)cc1S(=O)(=O)N1CCOCC1	NS1 function inh 10µM | NS1 inh valid inactive
O=c1c(S(=O)(=O)c2cccc(Cl)c2)cn(Cc2ccccc2)c2cc(N3CCOCC3)c(F)cc12	none (no result: LmPK inh, NS1 function inh, SARS PLpro yeast, Shiga inhibitor, Cycloheximide cs)
C[C@H](NC(=O)c1nc[nH]c1C(=O)N[C@@H](Cc1ccccc1)C(=O)OCc1ccccc1)C(=O)OCc1ccccc1	NS1 function inh 7.9µM | NS1 inh valid inactive
CCCOc1ccc(C2NC(=S)NC(c3ccccc3)=C2C(=O)Nc2ccc(C)cc2)cc1OC (stereo unspecified)	NS1 function inh 13µM | NS1 inh valid inactive
Cc1ccc(-n2c(Cc3cccn3C)nnc2SCC(=O)N2CCc3ccccc32)cc1	NS1 function inh 7.9µM | NS1 inh valid inactive
CC(C)C[C@H]1C(=O)N2CCCC2[C@]2(O)O[C@](NC(=O)[C@@H]3C=C4c5cccc6[nH]c(Br)c(c56)C[C@H]4N(C)C3)(C(C)C)C(=O)N12 (stereo partly specified)	NS1 function inh 5.6µM (no result: LmPK inh, SARS PLpro yeast, Shiga inhibitor, Cycloheximide cs) | NS1 inh valid inconclusive
Cc1ccccc1CS(=O)(=O)Cc1ccc(C(=O)NCc2ccccn2)o1	NS1 function inh inconclusive
CCCOc1ccc(NC(=O)C(=O)NCCCN2CCOCC2)cc1	none (no result: LmPK inh, NS1 function inh, SARS PLpro yeast, Shiga inhibitor, Cycloheximide cs)
COc1ccc(COC[B-](F)(F)F)cc1	none (no result: LmPK inh, NS1 function inh, SARS PLpro yeast, Shiga inhibitor, Cycloheximide cs)
O=C(CSc1nnc(-c2c[nH]c3ccccc23)o1)N1c2ccccc2CCc2ccccc21	NS1 function inh 4µM | NS1 inh valid inconclusive
